Calls of active or inactive are those of the source. How the source made its calls: active means hit-call score of the fitted dose curve at least 0.9, where 1 is the maximum; inactive means score below 0.9.
Key:
Settings in all cases: mRNA level, 48 h; actives raise or lower the signal
[1] = read-out: growth arrest and DNA damage 45 (GADD45A), GADD45A (gene 1647); assay: LTEA_HepaRG_GADD45A: Life Technologies and Expression Analysis (LTEA) Assay for growth arrest and DNA damage 45 (GADD45A) using HepaRG (AID 2283458)
In short: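 GADD45A expression was measured by TaqMan qRT-PCR against three housekeeping genes (ACTB, GAPDH, POLR2A) after 48 h treatment of HepaRG cells. Eight-point half-log series up to 100 uM in 0.5% DMSO, run in duplicate.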

[2] = read-out: Forkhead box O3 (FOXO3), FOXO3 (gene 2309); assay: LTEA_HepaRG_FOXO3: Life Technologies and Expression Analysis (LTEA) Assay for Forkhead box O3 (FOXO3) using HepaRG (AID 2283459)
In short: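 FOXO3 transcript measured by qRT-PCR (normalized to ACTB, GAPDH, POLR2A) after 48 h exposure of HepaRG cells in serum-free induction medium. Duplicates, eight half-log concentrations up to 100 uM, 0.5% DMSO; gain or loss fitted against DMSO.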

[3] = read-out: ABC Transporter (ABCB1), ABCB1 (gene 5243); assay: LTEA_HepaRG_ABCB1: Life Technologies and Expression Analysis (LTEA) Assay for ABC Transporter (ABCB1) using HepaRG (AID 2283460)
In short: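 ABCB1 transcript level measured by TaqMan qRT-PCR against three housekeeping genes after 48 h chemical exposure of differentiated HepaRG cells. Top concentration 100 uM, half-log steps, eight points, 0.5% DMSO vehicle; bidirectional fit relative to DMSO.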

[4] = read-out: growth arrest and DNA damage 45 (GADD45B), GADD45B (gene 4616); assay: LTEA_HepaRG_GADD45B: Life Technologies and Expression Analysis (LTEA) Assay for growth arrest and DNA damage 45 (GADD45B) using HepaRG (AID 2283461)
In short: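 Values are bidirectional concentration-response fits against 0.5% DMSO controls. Underlying data: qRT-PCR mRNA levels in human HepaRG liver cells treated 48 h in serum-free induction medium, eight concentrations topping at 100 uM.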

[5] = read-out: ABC Transporter (ABCC3), ABCC3 (gene 8714); assay: LTEA_HepaRG_ABCC3: Life Technologies and Expression Analysis (LTEA) Assay for ABC Transporter (ABCC3) using HepaRG (AID 2283462)
In short: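 Differentiated HepaRG liver cells receive test chemicals at eight concentrations (max 100 uM) for 48 h. Expression of ABCC3 is quantified by qRT-PCR against ACTB, GAPDH and POLR2A, and activity is fitted in both directions against the DMSO control.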

[6] = read-out: ABC Transporter (ABCB11), ABCB11 (gene 8647); assay: LTEA_HepaRG_ABCB11: Life Technologies and Expression Analysis (LTEA) Assay for ABC Transporter (ABCB11) using HepaRG (AID 2283463)
In short: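 ABCB11 transcript levels quantified by TaqMan qRT-PCR against three housekeeping genes after 48 h chemical exposure of HepaRG cultures. Concentrations up to 100 uM in half-log steps, 0.5% DMSO vehicle; both induction and suppression scored.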

[7] = read-out: ABC Transporter (ABCC2), ABCC2 (gene 1244); assay: LTEA_HepaRG_ABCC2: Life Technologies and Expression Analysis (LTEA) Assay for ABC Transporter (ABCC2) using HepaRG (AID 2283464)
In short: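 Gene expression of ABCC2 was determined by qRT-PCR in HepaRG cells exposed 48 h to chemicals (highest 100 uM, half-log dilutions). Activity was fitted in both directions relative to 0.5% DMSO vehicle.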

[8] = read-out: Broad substrate specificity ATP-binding cassette transporter ABCG2 (Homo sapiens) (UniProt Q9UNQ0); assay: LTEA_HepaRG_ABCG2: Life Technologies and Expression Analysis (LTEA) Assay for ABC Transporter (ABCG2) using HepaRG (AID 2283465)
In short: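 ABCG2 transcript was quantified by TaqMan qRT-PCR against three housekeeping genes in HepaRG cells. Cells were treated in duplicate for 48 h across an 8-point half-log series up to 100 uM, with 0.5% DMSO vehicle. Gain or loss versus DMSO was fit.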

[9] = read-out: Peroxisomal acyl-coenzyme A oxidase 1 (ACOX1) gene, ACOX1 (gene 51); assay: LTEA_HepaRG_ACOX1: Life Technologies and Expression Analysis (LTEA) Assay for Peroxisomal acyl-coenzyme A oxidase 1 (ACOX1) gene using HepaRG (AID 2283467)
In short: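 ACOX1 transcript levels were quantified by TaqMan qRT-PCR against three housekeeping genes after 48 h chemical exposure of differentiated human HepaRG cells. Exposure used eight half-log steps topping at 100 uM, 0.5% DMSO vehicle, in duplicate. Bidirectional curve fits were made relative to DMSO.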

[10] = read-out: Alkaline Phosphatase, Placental (ALPP) gene, ALPP (gene 250); assay: LTEA_HepaRG_ALPP: Life Technologies and Expression Analysis (LTEA) Assay for Alkaline Phosphatase, Placental (ALPP) gene using HepaRG (AID 2283468)
In short: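 Expression of ALPP was quantified by qRT-PCR against three housekeeping genes in human HepaRG cultures treated for 48 h with an eight-point concentration series up to 100 uM. Activity in either direction was fitted relative to 0.5% DMSO.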

[11] = read-out: Bcl-2 (BAD) gene, BAD (gene 572); assay: LTEA_HepaRG_BAD: Life Technologies and Expression Analysis (LTEA) Assay for Bcl-2 (BAD) gene using HepaRG (AID 2283469)
In short: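 Read-out: qRT-PCR of BAD mRNA, normalized to three housekeeping genes. Human HepaRG cultures got 48 h chemical exposure in 0.5% DMSO, duplicate eight-point half-log series topping at 100 uM. Gain or loss of signal fitted versus DMSO vehicle.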

[12] = read-out: Bcl-2 (BAX) gene, BAX (gene 581); assay: LTEA_HepaRG_BAX: Life Technologies and Expression Analysis (LTEA) Assay for Bcl-2 (BAX) gene using HepaRG (AID 2283470)
In short: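 Gene expression measured by Fluidigm qRT-PCR with three housekeeping genes for normalisation. HepaRG cells, plated 48 h beforehand, treated 48 h at up to 100 uM (8-point, half-log) in 0.5% DMSO. Bidirectional fitting versus DMSO.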

[13] = read-out: adenosine kinase (ADK) gene, ADK (gene 132); assay: LTEA_HepaRG_ADK: Life Technologies and Expression Analysis (LTEA) Assay for adenosine kinase (ADK) gene using HepaRG (AID 2283471)
In short: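 ADK expression quantified by qRT-PCR, normalised to three housekeeping genes, after 48 h exposure of HepaRG cells to eight concentrations (top 100 uM, half-log steps, duplicate, 0.5% DMSO). Up- or down-regulation fitted relative to vehicle.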

[14] = read-out: Alpha-fetoprotein (AFP) gene, AFP (gene 174); assay: LTEA_HepaRG_AFP: Life Technologies and Expression Analysis (LTEA) Assay for Alpha-fetoprotein (AFP) gene using HepaRG (AID 2283472)
In short: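 AFP transcript measured by TaqMan qRT-PCR with three housekeeping genes for normalization, after 48 h chemical treatment of HepaRG cells (top 100 uM, half-log steps, 0.5% DMSO). Gain or loss fitted against vehicle.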

BCL2L11 (gene 10018) = assay: LTEA_HepaRG_BCL2L11: Life Technologies and Expression Analysis (LTEA) Assay for Bcl-2 (BCL2L11) gene using HepaRG (AID 2283473)
In short: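 Cells were plated, cultured 48 h, switched to serum-free induction medium, then dosed in duplicate for 48 h at eight half-log concentrations up to 100 uM. Lysates underwent RNA isolation and TaqMan qRT-PCR; gain or loss versus DMSO was fitted.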

[15] = read-out: Apolipoprotein A-V (APOA5) gene, APOA5 (gene 116519); assay: LTEA_HepaRG_APOA5: Life Technologies and Expression Analysis (LTEA) Assay for Apolipoprotein A-V (APOA5) gene using HepaRG (AID 2283474)
In short: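 Human liver HepaRG cells are treated 48 h with test chemicals (100 uM top, half-log dilutions, 0.5% DMSO). APOA5 mRNA induction or loss is measured by qRT-PCR relative to vehicle.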

[16] = read-out: Apoptosis regulator Bcl-2 (Homo sapiens) (UniProt P10415); assay: LTEA_HepaRG_BCL2: Life Technologies and Expression Analysis (LTEA) Assay for Bcl-2 gene using HepaRG (AID 2283475)
In short: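 qRT-PCR of BCL2 transcript, normalized to three housekeeping genes (ACTB, GAPDH, POLR2A), after 48 h chemical exposure of HepaRG cells; concentrations top 100 uM with half-log dilutions, 0.5% DMSO vehicle, duplicates; changes up or down fitted relative to vehicle.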

[17] = read-out: Bcl-2 (BID) gene, BID (gene 637); assay: LTEA_HepaRG_BID: Life Technologies and Expression Analysis (LTEA) Assay for Bcl-2 (BID) gene using HepaRG (AID 2283476)
In short: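 Duplicate 48 h treatments of HepaRG cells in serum-free induction medium spanned 100 uM downward in half-log steps, 0.5% DMSO. Transcript change quantified by qRT-PCR against three housekeeping genes, fitted up or down versus DMSO.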

[18] = read-out: ATP-citrate lyase (ACLY), ACLY (gene 47); assay: LTEA_HepaRG_ACLY: Life Technologies and Expression Analysis (LTEA) Assay for ATP-citrate lyase (ACLY) using HepaRG (AID 2283466)
In short: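 ACLY mRNA quantified by qRT-PCR on Fluidigm arrays against three housekeeping genes, after 48 h chemical treatment of HepaRG cells (top concentration 100 uM, half-log steps, 0.5% DMSO vehicle). Up- or down-regulation fitted relative to DMSO.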

Caspase-3 (Homo sapiens) = Caspase-3 (Homo sapiens) (UniProt P42574); assay: LTEA_HepaRG_CASP3: Life Technologies and Expression Analysis (LTEA) Assay for cysteine-aspartic acid protease (CASP3) using HepaRG (AID 2283477)
In short: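 In HepaRG liver cells dosed for 48 h at up to 100 uM (eight-point, duplicate), CASP3 expression changes are scored by qRT-PCR. Activity is fitted in both directions with 0.5% DMSO as baseline.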

Measured: outcome

Broad substrate specificity ATP-binding cassette transporter ABCG2 (Homo sapiens), sequence (Q9UNQ0 whole entry, looked up): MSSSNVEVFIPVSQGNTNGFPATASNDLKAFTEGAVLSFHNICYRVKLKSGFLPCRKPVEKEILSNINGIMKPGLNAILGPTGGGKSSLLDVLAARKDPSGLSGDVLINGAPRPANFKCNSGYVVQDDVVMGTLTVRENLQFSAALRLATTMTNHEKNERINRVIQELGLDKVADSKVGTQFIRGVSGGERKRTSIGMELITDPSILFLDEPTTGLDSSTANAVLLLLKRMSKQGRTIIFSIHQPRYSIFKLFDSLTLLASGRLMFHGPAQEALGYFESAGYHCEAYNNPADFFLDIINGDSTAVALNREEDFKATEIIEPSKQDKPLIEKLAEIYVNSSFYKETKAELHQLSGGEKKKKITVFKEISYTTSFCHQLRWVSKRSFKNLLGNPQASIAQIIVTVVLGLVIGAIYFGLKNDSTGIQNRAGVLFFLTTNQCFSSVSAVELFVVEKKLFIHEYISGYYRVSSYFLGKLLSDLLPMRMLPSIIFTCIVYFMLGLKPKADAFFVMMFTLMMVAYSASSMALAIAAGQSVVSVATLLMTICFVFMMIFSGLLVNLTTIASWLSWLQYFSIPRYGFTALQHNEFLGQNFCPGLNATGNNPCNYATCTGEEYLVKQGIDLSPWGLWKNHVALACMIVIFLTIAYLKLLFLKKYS
Apoptosis regulator Bcl-2 (Homo sapiens), sequence (P10415 whole entry, looked up): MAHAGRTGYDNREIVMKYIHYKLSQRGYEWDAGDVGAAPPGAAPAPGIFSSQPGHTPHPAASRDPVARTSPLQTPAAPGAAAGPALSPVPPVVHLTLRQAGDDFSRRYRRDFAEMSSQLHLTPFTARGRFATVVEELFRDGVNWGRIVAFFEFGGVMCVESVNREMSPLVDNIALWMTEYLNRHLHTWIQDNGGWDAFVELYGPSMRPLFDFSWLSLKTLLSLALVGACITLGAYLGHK
Caspase-3 (Homo sapiens), sequence (P42574 whole entry, looked up): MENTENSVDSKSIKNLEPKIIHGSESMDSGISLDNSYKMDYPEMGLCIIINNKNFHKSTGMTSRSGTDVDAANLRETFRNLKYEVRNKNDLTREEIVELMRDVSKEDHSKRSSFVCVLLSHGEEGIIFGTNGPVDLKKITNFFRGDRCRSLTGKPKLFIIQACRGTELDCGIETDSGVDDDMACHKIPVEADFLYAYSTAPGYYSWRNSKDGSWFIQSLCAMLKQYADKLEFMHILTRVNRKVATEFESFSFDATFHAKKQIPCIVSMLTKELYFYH

C[C@@H](Oc1ccc(CNC(=O)c2cccnc2Oc2ccc3c(c2)OCO3)c(F)c1)C(=O)O
not listed: [18] | Caspase-3 (Homo sapiens)
inactive: all other assays above

CCCCC(CC)C(=O)OCCOCCOCCOC(=O)C(CC)CCCC (configuration not stated)
not listed: Caspase-3 (Homo sapiens)
inactive: all other assays above

CCCCCCCC/C=C\CCCCCCCC(=O)OC[C@@H](O)[C@H]1OC[C@H](O)[C@H]1O
not listed: [8] | Caspase-3 (Homo sapiens)
inactive: all other assays above

O=C(O)c1ccc2c(c1)nc(C(=O)NC1CCN(C3CC3)CC1)n2Cc1cc(-c2ccc(Cl)s2)on1
not listed: [18] | Caspase-3 (Homo sapiens)
inactive: all other assays above

CCCc1ccccc1
not listed: [18]
inactive: all other assays above

OCc1ccccc1
inactive: all assays above
